Bioassay records as filed in PubChem.
An excerpt weighted towards active compounds, which were near 11% of everything screened.
Sfp inh – inhibitors of Bacillus subtilis Sfp phosphopantetheinyl transferase | Biochemical Sfp PPTase activity, qHTS | Potency, µM, hits mostly inhibitors | 310,000 compounds, 3.5% hits | AID 1490;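 further: the enzyme is Sfp with the accession as filed and its product quenches rhodamine fluorescence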
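Fluorescence-quenching assay with 15 nM Sfp, 5 uM rhodamine-CoA and 12.5 uM BHQ-2-labelled ybbR peptide in pH 7.6 Hepes/MgCl2 buffer. Enzyme was pre-incubated with compound for 15 min at room temperature. Rate was taken from the 30-min fluorescence change (525/598 nm).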
Tau fibril FP – inhibitors of human tau fibril formation; K18 P301L tau heparin fibrillization, Alexa594 FP, 6 h; Potency, µM (series often up to 57.7 µM), most hits filed as inhibitors; 280,000 compounds, 0.39% hits; further: nearly all actives have a fitted effect of over 55% in size
Target sequence (P10636 561-689 P618L limits assumed): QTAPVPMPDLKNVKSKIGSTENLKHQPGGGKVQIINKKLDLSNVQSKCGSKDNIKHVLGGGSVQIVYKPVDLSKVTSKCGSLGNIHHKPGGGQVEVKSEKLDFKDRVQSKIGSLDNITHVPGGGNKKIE
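Human tau K18 […] P301L fragment, 15 uM unlabeled plus 0.24 uM Alexa 594-labeled tau (final), with compound and 20 uM heparin in 100 mM sodium acetate pH 7; 6 hr at 37 C, then Alexa 594 FP read.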
Tau ThT inhib – blocks human tau fibril formation measured by thioflavin T. 270,000 compounds, 2.1% hits. Potency, µM (doses to about 57.4 µM), usual class: inhibitors. recombinant tau K18 P301L, heparin-induced fibrillization, ThT fluorescence. AID 1460; further: nearly all actives have a fitted effect of over 55% in size
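Fibril formation assay: tau K18 P301L at 15 uM with trace Alexa 594 label, heparin inducer 20 uM, pH 7 sodium acetate buffer, 37 C for 6 hr; endpoint ThT signal.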
FBPA coupling cs – coupling enzyme interference in Giardia aldolase counter-screen; coupling enzyme system counterscreen, AmpLite Red fluorescence; AID 2472; 290,000 compounds, 0.67% hits; activity change, negative = inhibition, % at 58.2 µM, hits read low; in the data active means activity change below about -30%
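Final compound at 57.5 uM, incubated 10 min at RT with coupling enzyme reagent (glyceraldehyde-3-phosphate), then 20 min with substrate and AmpLite Red detection. Fluorescence read at 525/598 nm; tests interference with the coupling assay, not aldolase inhibition.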
Tau fluor counter – counter-screen for tau fibril formation inhibitors | tau K18 P301L Alexa594 fluorescence, heparin fibrillization | Potency, µM (highest dose often 57.7 µM) | 280,000 compounds, 0.93% hits; further: nearly all actives have a fitted effect of over 55% in size
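Human tau K18 P301L (15 uM unlabeled, 0.24 uM Alexa 594-labeled) in 100 mM sodium acetate pH 7 with 20 uM heparin, 6 hr at 37 C. ThT 30 uM added, 1 hr ambient; Alexa 594 FP and total fluorescence read at 555/632 nm.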
G9a inh – blocks human histone lysine methyltransferase G9a. Q96KQ7. G9a H3K9 monomethylation, AlphaScreen, 2 h. Potency, µM (highest dose often 102 µM), usual class: inhibitors. 350,000 compounds, 8.8% hits. AID 504332; further: nearly all actives have a fitted effect of over 75% in size
Target sequence (Q96KQ7 913-1193 limits assumed): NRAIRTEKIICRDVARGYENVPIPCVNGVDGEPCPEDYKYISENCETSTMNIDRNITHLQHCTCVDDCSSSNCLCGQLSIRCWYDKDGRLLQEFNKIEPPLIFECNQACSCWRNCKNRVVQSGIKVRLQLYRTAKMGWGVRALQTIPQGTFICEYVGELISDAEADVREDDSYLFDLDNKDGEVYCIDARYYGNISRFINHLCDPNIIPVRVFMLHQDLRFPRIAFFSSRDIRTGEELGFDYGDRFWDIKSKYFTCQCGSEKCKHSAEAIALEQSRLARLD
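Compounds were preincubated with 20 nM G9a for 15 min, after which biotinylated H3K9 peptide (500 nM) and SAM (20 uM) started a 2 h room-temperature reaction. Monomethylated product was quantified by antibody-based AlphaScreen chemiluminescence.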
Hits are given with their value; . = inactive; ? = inconclusive; / = no result shown; ! = a repeat was not active; [ ] = dose if it differs, or a comment. Unless noted, the call rests on the fitted dose curve; in most records, active means well fitted curve in the direction sought with a large enough effect; inconclusive means small, poorly fitted or top-dose-only effect, or another doubt; inactive means no such curve, though single readings can be large; an effect the other way counts as inactive or inconclusive.

SMILES	Sfp inh	Tau fibril FP	Tau ThT inhib	FBPA coupling cs	Tau fluor counter	G9a inh
O=C(NCCNC1CCN(Cc2ccccc2)CC1)c1cccs1	?	.	.	.	.	1.8µM
COCCNCCOCCOc1ccc(Cl)c(C)c1	.	.	.	.	.	2.82µM
C=CCN1CCc2c(cc(O)c(O)c2Br)[C@@H](c2ccccc2)C1	.	.	?	/	.	8.9µM
COc1ccc(NC2SC(=O)N(CC(=O)O)C2=O)cc1 (centres undefined)	.	.	?	.	.	40µM
O=C(CN(CC1CCCO1)C(=O)CNS(=O)(=O)c1ccc(F)cc1)NC1CCCC1 (centres undefined)	.	/	/	.	/	.
Cc1ccc(-n2nc(CO)c(C(=O)NC(C)c3ccccc3)n2)cc1C (centres undefined)	/	.	.	/	.	.
COc1ccccc1CNC(=O)CN1C(=O)CSc2ccc(S(=O)(=O)N3CCCCC3)cc21	/	.	.	/	.	.
CCOC(=O)N1CCN(C2=C(NS(=O)(=O)c3ccccc3)C(=O)c3ccccc3C2=O)CC1	.	/	/	/	/	35µM
Cc1cc(C)n2nc3nc(N4CCCCC4)nc(-c4ccco4)c3c2n1	?	.	?	.	.	3.98µM
O=C(CCC1CCCN(C(=O)CCN2CCCCC2=O)C1)NCc1ccccc1F (centres undefined)	.	.	.	.	.	.[12.7 µM]
CCCc1ccc(O)c(N=Cc2cc(Br)cc(OCC)c2O)c1	.	.	14µM	.	.	5.6µM
O=C(Nc1nnc(C2CC2)s1)c1ccco1	.	.	.	.	.	.
CC(C)(C)OC(=O)N1CCC(c2c(C(=O)NCC3CCN(C4CCCC4)C3)cnn2-c2ccccc2Cl)CC1 (centres undefined)	.	/	/	.	/	71µM
CC(=O)c1cccc(NC(=O)c2ccc(Cl)c(S(=O)(=O)N3CCOCC3)c2)c1	/	.	.	/	.	.
CC(C)N1CCc2c(sc(N)c2C#N)C1	.	?	?	.	.	?
OC(CNCc1ccccc1)Cn1ccc2ccccc21 (centres undefined)	.	.	.	.	.	?
O=CNC1CCCc2c1[nH]c1ccc(Cl)cc21 (centres undefined)	.	.	.	.	?	7.9µM
NC(=NCCCCCCN=C(N)/N=C(\N)Nc1ccc(Cl)cc1)/N=C(\N)Nc1ccc(Cl)cc1	28µM!	?	?	.	?	14µM!
O=Nc1ccc(NOC(=O)c2ccccc2Br)cc1	.	.	?	.	.	.
Oc1ccc(/C=N/NC2=NCCCCC2)cc1	.	.	.	.	.	39.8µM
COCCCNC(=O)C1CCN(Cc2cc3ccccc3n2Cc2cccc(Cl)c2)CC1	/	.	.	/	.	?
COC(=O)c1ccccc1NC(=O)COC(=O)c1ccco1	.	.	.	.	.	.
CCOC(=O)C1(C)Oc2ccccc2C(c2ccc(OC)cc2)=C1C(=O)OC (centres undefined)	.	.	.	.	.	.
N#Cc1ccc(Oc2cccc3cccnc23)c([N+](=O)[O-])c1	.	/	/	-37	/	.
Clc1ccc(C2=NN(c3ccccc3)C(c3ccco3)C2)cc1 (centres undefined)	28µM	.	?	.	.	/
SMILES	Sfp inh	Tau fibril FP	Tau ThT inhib	FBPA coupling cs	Tau fluor counter	G9a inh
Cc1nc(NC(=S)NC(=O)c2cncc(Br)c2)ccc1Br	?	.	.	.	.	/
COc1ccc(C(=O)NC(=S)Nc2cccc3ncccc23)cc1[N+](=O)[O-]	.	/	/	/	/	.
CN1CCN(c2oc(COc3ccc(-c4ccccc4)cc3)nc2C#N)CC1	32µM	.	?	.	.	13µM
O=C(CN(c1ccc(Cl)cc1)S(=O)(=O)c1ccc(Cl)c([N+](=O)[O-])c1)NCCc1ccccc1	.	.	.	.	.	50µM
CCc1[nH]c(=S)c(C#N)c2c1CCCC2	?	.	.	.	.	3.2µM
Cc1nc(NC(=O)/C=C/c2ccco2)sc1C	71µM	.	.	.	.	?
N#Cc1ccc(Oc2nc(C#N)cc(-c3ccccc3)n2)cc1	40µM	.	.	.	.	.
COc1ccc(C(c2oc(CO)cc(=O)c2O)c2oc(CO)cc(=O)c2O)cc1OC	.	.	.	.	.	20µM
O=S(=O)(c1ccc(Cl)cc1)N1CCSC1c1ccco1 (centres undefined)	.	.	.	.	.	.
C=CCOC(=O)C1(C(NC(=O)OC)c2ccccc2)C(=O)Cc2ccccc21 (centres undefined)	.	.	.	.	.	/
COc1ccccc1NC(=O)C1=C(C)NC(SCC(=O)c2ccccc2)=C(C#N)C1c1ccco1 (centres undefined)	?	.	?	.	.	?
COc1ccc(Cl)cc1NC(=O)c1cc(S(=O)(=O)N(C)Cc2ccccc2)ccc1F	/	?	.	/	.	.
CCOC(=O)c1c(-c2ccccc2)oc2ccc(O)c(CN3CCN(C)CC3)c12	.	.	.	.	.	50µM
CCOc1ccc(CNC(=O)Cn2nc(C)c3sc4ccccc4c3c2=O)cc1	/	.	.	/	.	.
Cc1ccc(OCCCn2ccnc2)c([N+](=O)[O-])c1	.	.	.	.	.	?
CCOc1ccc(NC(=O)CCc2nc3cccnc3n2Cc2ccc(OC)cc2)cc1	/	.	.	/	.	.
O=C1CC(c2ccco2)CC(O)=C1C=Nc1cc(Cl)ccc1Cl (centres undefined)	50µM	?	22µM	.	.	7.1µM
Nc1scc2c(C(=O)N/N=C/c3ccc(Cl)cc3)nn(-c3ccccc3)c(=O)c12	14µM	?	11µM	-48	?	?
CCN(C(=O)Cn1c(SCC(=O)Nc2ccc(OC)cc2)nc2ccccc21)c1cccc(C)c1	/	.	.	/	.	.
Nc1ccc(Sc2ccc([N+](=O)[O-])cc2)cc1	.	.	?	.	?	56µM
COC(=O)c1ccc(NS(=O)(=O)c2ccc3[nH]c4c(c3c2)CCCC4)cc1	/	.	.	/	10µM[quencher]	?
Cc1cc(=O)oc2cc(NC(=O)C(CCCN=C(N)N)NC(=O)OCc3ccccc3)ccc12 (centres undefined)	.	/	/	.	/	?
Cc1cc2nc(SCCOC(=O)Nc3ccc(Cl)cc3)nc(C)c2cc1C	.	.	.	.	.	2µM
CSc1ccc(CCNC(=O)C2CCN(c3nc4ccccc4nc3C(F)(F)F)CC2)cc1	/	.	.	/	.	.
CCCC(C)C(=O)Nc1nc(C)c(-c2csc(Nc3ccc(Cl)cc3)n2)s1 (centres undefined)	.	.	?	.	15.8µM[quencher]	.[0.501 µM]
Fc1ccc(Sc2ccccc2CNC2=NCCN2)cc1	.	.	.	.	.	6.31µM
O=C1CN(S(=O)(=O)c2cccc(Cl)c2Cl)c2ccccc2N1	.	/	/	.	/	50µM
COc1ccc(/C=C/c2nc(C#N)c(NCCc3ccccc3)o2)cc1OC	/	.	?	/	?	.
CCCC(=O)Nc1nc2ccc(OC)cc2s1	.	.	.	.	.	.
